# From PubChem BioAssay (Tox21)
# Results filed as inconclusive are left out. A call without a number means that no potency is given here. Active and inactive are the calls of the source. Calls come from the whole dose curve.
# Assay: p53 small molecule agonists, cell-based qHTS assay with rat liver microsomes: qHTS cell viability counter screen (AID 1963580); note: nearly all actives have a fitted effect of over 45% in size
# Conditions: p53RE-bla HCT-116 + rat microsomes, ATP viability, 16 h; series mostly up to 66 µM
# How it was run: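 Intracellular ATP, by CellTiter-Glo luminescence, defines viability. HCT-116 p53RE-bla cells, 4,000 per well, were compound-treated in the presence of rat liver microsomes and NADPH for 16 h at 37 C.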
# Potency is the fitted concentration of half-maximal effect.
row,Structure (SMILES),Potency
1,CC[C@@H](CO)NC(=O)[C@@H]1C=C2c3cccc4c3c(cn4C)C[C@H]2N(C)C1,inactive
2,CCOP(=O)(OCC)Oc1cc(C)nc(C(C)C)n1,inactive
3,CCOP(=S)(OCC)Oc1cc(C)nc(N(CC)CC)n1,inactive
4,O=C1C(=O)c2cccc3cccc1c23,inactive
5,c1csc(-c2ccc(-c3cccs3)s2)c1,inactive
6,Cc1ccccc1OP(=O)(Oc1ccccc1C)Oc1ccccc1C,inactive
7,CCOP(=S)(S)OCC,inactive
8,CC(C)[C@H](C(=O)O[C@H](C#N)c1cccc(Oc2ccccc2)c1)c1ccc(Cl)cc1,inactive
9,O=[N+]([O-])c1cccc2cccnc12,inactive
10,Clc1cccc(SC2CCNCC2)n1,inactive
11,CCCCC(CC)COC(=O)OOC(C)(C)C (configuration not stated),inactive
12,O=[N+]([O-])c1cc(C(F)(F)F)c(Cl)c([N+](=O)[O-])c1Cl,36.3 µM (active)
